Data on twelve molecules can be found in PubChem BioAssay (NCATS).

“And” between values parts separate entries of the source, which are not always exact repeats. Equal values may be shown once. Results filed as inconclusive are left out. The source made the active and inactive calls. Calls follow the shape of the dose curve; as a rule, active = well fitted curve in the direction sought with a large enough effect; inconclusive = small, poorly fitted or top-dose-only effect, or another doubt; inactive = no such curve, though single readings can be large; an effect the other way counts as inactive or inconclusive. Non-standard residues stand in square brackets, D forms with d. Residues, ends and D or L forms follow the SMILES beside them. *: point of attachment. Sta = CC(C)C[C@H](N)[C@@H](O)CC(=O)O; Isovaleryl = CC(C)CC(=O)*

A short description of test [1]: qHTS of pediatric cancer cell lines to identify multiple opportunities for drug repurposing: Confirmatory screen for LAN-5 cells (AID 1347113). Also: nearly all actives have a fitted effect of over 65% in size. Also: potency is read from the fitted curve at half-maximal effect. A digest of the protocol: (§1)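 Viability after 48 h compound treatment at 37C, 500-1,000 cells/well, read as ATP luminescence with CellTiter-Glo. Primary screens used 11-point (MIPE, 0.78 nM-46 µM) or 8-point (NPC, 0.59 nM-46 µM) final concentrations; follow-up screens used 11-point dilutions.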
On the technique in general: qHTS replaces the single test concentration by a dilution series.

The nature of test [2]: qHTS of pediatric cancer cell lines to identify multiple opportunities for drug repurposing: Confirmatory screen for DAOY cells (AID 1347114). Also: nearly all actives have a fitted effect of over 65% in size. Also: potency is read from the fitted curve at half-maximal effect. In short, it runs like this: (§2)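 Viability measured as metabolically active cells via CellTiter-Glo luminescence following 48 hours of compound exposure, 11-point dilutions in confirmatory testing. 500-1,000 cells/well plated 5 hours before dosing; controls were DMSO and 2.3 µM bortezomib.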

A short description of test [3]: qHTS of pediatric cancer cell lines to identify multiple opportunities for drug repurposing: Confirmatory screen for NB-EBc1 cells (AID 1347115).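 Also: cells exposed to compound for 48 h before the viability read; nearly all actives have a fitted effect of over 45% in size.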 Also: potency is read from the fitted curve at half-maximal effect. In short, it runs like this:
as §1

A short description of test [4]: qHTS of pediatric cancer cell lines to identify multiple opportunities for drug repurposing: Confirmatory screen for SJ-GBM2 cells (AID 1347116). Also: nearly all actives have a fitted effect of over 60% in size. Also: potency is read from the fitted curve at half-maximal effect. A digest of the protocol:
as §2

Test [5] is described as follows: qHTS of pediatric cancer cell lines to identify multiple opportunities for drug repurposing: Confirmatory screen for MG 63 (6-TG R) cells (AID 1347119). Also: nearly all actives have a fitted effect of over 55% in size. Also: potency is read from the fitted curve at half-maximal effect. In short, it runs like this: as §1
Test [6] is described as follows: qHTS of pediatric cancer cell lines to identify multiple opportunities for drug repurposing: Confirmatory screen for control Hh wild type fibroblast cells (AID 1347121). Also: nearly all actives have a fitted effect of over 70% in size. Also: potency is read from the fitted curve at half-maximal effect. In short, it runs like this:
as §1

Test [7] in a line: qHTS of pediatric cancer cell lines to identify multiple opportunities for drug repurposing: Confirmatory screen for U-2 OS cells (AID 1347122). Also: nearly all actives have a fitted effect of over 65% in size. Also: potency is read from the fitted curve at half-maximal effect. In short, it runs like this: as §1
Test [8] can be described thus: qHTS of pediatric cancer cell lines to identify multiple opportunities for drug repurposing: Confirmatory screen for Rh41 cells (AID 1347123).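 Also: 48 h compound exposure; nearly all actives have a fitted effect of over 60% in size.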 Also: potency is read from the fitted curve at half-maximal effect. A digest of the protocol: as §1
A short description of test [9]: qHTS of pediatric cancer cell lines to identify multiple opportunities for drug repurposing: Confirmatory screen for Rh18 cells (AID 1347125). Also: nearly all actives have a fitted effect of over 55% in size. Also: potency is read from the fitted curve at half-maximal effect. A digest of the protocol: as §1
Test [10] can be described thus: qHTS of pediatric cancer cell lines to identify multiple opportunities for drug repurposing: Confirmatory screen for Saos-2 cells (AID 1347127). Also: nearly all actives have a fitted effect of over 60% in size. Also: potency is read from the fitted curve at half-maximal effect. A digest of the protocol:
as §1

The test system of test [11] is Zika virus NS2B-NS3 protease. Kind of test: Primary screen GU AMC qHTS for Zika virus inhibitors (AID 1347154). Also: nearly all actives have a fitted effect of over 70% in size. A digest of the protocol:
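Unlinked Zika NS2B hydrophilic domain–NS3 protease complex at 25 nM in 10 mM Tris-HCl pH 8.0, 0.01% Tween 20, with an AMC peptide substrate. Fluorescence change (340/450 nm) over 15 min at room temperature, normalized to controls, fitted to 4-parameter Hill.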

The nature of test [12]: qHTS of pediatric cancer cell lines to identify multiple opportunities for drug repurposing: Confirmatory screen for BT-12 cells (AID 1347112). Also: nearly all actives have a fitted effect of over 55% in size. Also: potency is read from the fitted curve at half-maximal effect. In short, it runs like this: as §1
A short description of test [13]: qHTS of pediatric cancer cell lines to identify multiple opportunities for drug repurposing: Confirmatory screen for Rh30 cells (AID 1347126). Also: nearly all actives have a fitted effect of over 55% in size. Also: potency is read from the fitted curve at half-maximal effect. A digest of the protocol: as §1
Test [14] can be described thus: qHTS of pediatric cancer cell lines to identify multiple opportunities for drug repurposing: Confirmatory screen for OHS-50 cells (AID 1347128). Also: potency is read from the fitted curve at half-maximal effect. A digest of the protocol: as §1
The test system of test [15] is Zika virus NS2B-NS3 protease (unlinked). Kind of test: Optimization of GU AMC qHTS for Zika virus inhibitors: Unlinked NS2B-NS3 protease assay (AID 1347151). Also: nearly all actives have a fitted effect of over 80% in size. Also: potency is read from the fitted curve at half-maximal effect. In short, it runs like this:
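Fluorescence gain (340/450 nm) over 15 min at room temperature, ~20% conversion, gave percent inhibition fitted to a 4-parameter Hill equation; enzyme was unlinked NS2B-NS3 (25 nM final), pH 8.0 Tris buffer.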

The next test addresses Furin (Homo sapiens) (UniProt P09958). Put plainly: Furin counterscreen qHTS for Zika virus inhibitors (AID 1347149). Also: nearly all actives have a fitted effect of over 70% in size. Also: potency is read from the fitted curve at half-maximal effect. A digest of the protocol:
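Fluorogenic cleavage of BOC-RVRR-AMC (2 microM final, Km ~15 µM) was monitored (ex 340, em 450 nm) at 37C after 15 min RT preincubation of 5 nM furin with compounds in HEPES pH 7.0 buffer with CaCl2 and Triton X-100. Percent inhibition was fitted to a 4-parameter Hill curve.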

Test [16] concerns the target N-terminal Xaa-Pro-Lys N-methyltransferase 1 (Homo sapiens) (UniProt Q9BV86). Kind of test: qHTS Assay for Inhibitors of N-terminal methyltransferase 1 (NTMT1): LOPAC validation of the NTMT1 SAHH-coupled ThioGlo3 Assay (AID 1347143).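 Also: SAH from peptide methylation measured as thiol fluorescence via SAHH coupling and ThioGlo3; potency is read from the fitted curve at half-maximal effect; nearly all actives have a fitted effect of over 70% in size.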 A digest of the protocol:
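Recombinant human NTMT1 (125nM) was pre-incubated 1 min at room temperature with compounds over a concentration range, then a mix of 100uM SAM, 10uM SAHH and 15uM ThioGlo3 (concentrations in added reagent) was added. ThioGlo3 fluorescence (ex 340/em 450nm) after 30 min was normalized to the initial reading.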

The subject of test [17] is Zika virus NS2B-NS3 protease (linked construct). Put plainly: Confirmatory screen NINDS AMC qHTS for Zika virus inhibitors (AID 1347152). A digest of the protocol:
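IC50s from 4-parameter Hill fits of percent inhibition, based on AMC fluorescence gain (340/450 nm) over 15 min with 10 microM Bz-Nle-KRR-AMC. Enzyme: 1 nM linked NS2B-NS3 in Tris-HCl pH 8.0; 15-min compound preincubation.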

Test [18] concerns Zika virus NS2B-NS3 protease (unlinked complex). Put plainly: Confirmatory screen GU AMC qHTS for Zika virus inhibitors (AID 1347153). Also: nearly all actives have a fitted effect of over 70% in size. In short, it runs like this:
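Unlinked enzyme 25 nM, Tris pH 8.0/0.01% Tween 20; cpd 15 min RT, dark; + AMC substrate 10 µM (Km 18.3 µM); 340/450 nm read at t0 and 15 min; % inhibition → 4-param fit.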

Chain of Furin (Homo sapiens) (P09958 whole entry, looked up): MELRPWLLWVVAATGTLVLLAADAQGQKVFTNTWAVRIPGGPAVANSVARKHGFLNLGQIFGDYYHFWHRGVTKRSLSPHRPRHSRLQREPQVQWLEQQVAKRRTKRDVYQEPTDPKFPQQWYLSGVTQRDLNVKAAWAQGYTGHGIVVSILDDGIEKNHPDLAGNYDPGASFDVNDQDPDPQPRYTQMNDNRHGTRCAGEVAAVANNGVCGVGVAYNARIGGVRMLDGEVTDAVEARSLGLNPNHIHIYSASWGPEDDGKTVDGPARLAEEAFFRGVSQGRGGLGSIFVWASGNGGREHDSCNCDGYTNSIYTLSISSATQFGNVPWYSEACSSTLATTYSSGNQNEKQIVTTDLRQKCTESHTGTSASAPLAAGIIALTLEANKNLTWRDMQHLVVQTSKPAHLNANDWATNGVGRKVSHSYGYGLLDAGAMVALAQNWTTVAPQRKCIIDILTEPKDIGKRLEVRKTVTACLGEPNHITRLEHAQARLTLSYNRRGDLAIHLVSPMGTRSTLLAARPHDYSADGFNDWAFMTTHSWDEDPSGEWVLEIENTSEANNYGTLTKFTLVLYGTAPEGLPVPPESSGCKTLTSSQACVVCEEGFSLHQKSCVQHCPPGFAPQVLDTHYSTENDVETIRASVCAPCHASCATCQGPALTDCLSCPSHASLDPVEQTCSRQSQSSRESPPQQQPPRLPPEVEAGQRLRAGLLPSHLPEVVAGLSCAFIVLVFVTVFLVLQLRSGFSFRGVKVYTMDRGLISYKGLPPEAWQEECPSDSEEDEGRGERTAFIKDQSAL
Chain of N-terminal Xaa-Pro-Lys N-methyltransferase 1 (Homo sapiens) (Q9BV86 whole entry, looked up): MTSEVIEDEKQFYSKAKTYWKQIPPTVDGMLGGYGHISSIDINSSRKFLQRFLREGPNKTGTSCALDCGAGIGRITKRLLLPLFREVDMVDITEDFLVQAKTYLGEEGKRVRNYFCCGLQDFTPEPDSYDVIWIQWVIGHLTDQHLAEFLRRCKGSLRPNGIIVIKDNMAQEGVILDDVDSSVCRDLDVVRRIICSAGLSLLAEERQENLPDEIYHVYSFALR

On to `O=C(NCC1CCCCN1)c1cc(OCC(F)(F)F)ccc1OCC(F)(F)F` (stereo not given), for which the Potency entry in test [1], in test [2], in test [3], in test [4], in test [5] and in [6] was “inactive” in each case. The Potency result in test [7], in test [8], in test [9], in test [10] and in [11] was “inactive” throughout.
`CC(C)CC(=O)N[C@H](C(=O)N[C@H](C(=O)N[C@@H](CC(C)C)[C@@H](O)CC(=O)N[C@@H](C)C(=O)N[C@@H](CC(C)C)[C@@H](O)CC(=O)O)C(C)C)C(C)C` (Isovaleryl-VV[Sta]A[Sta]-OH): the Potency entry in [2], in [3] and in [11] was “inactive” in each case.
Regarding `CN(C)c1ccc2nc3ccc(=[N+](C)C)cc-3sc2c1`, the Potency is 1.04 µM (active) in [12]; 3.69 µM (active) in test [1]; 4.65 µM (active) in test [2]; 6.57 µM (active) in test [3]; 1470 nM (active) in [4]; 0.928 µM (active) in test [5]. For the same molecule, the Potency in test [6] is 18500 nM (active); in test [7], 2.93 µM (active); in test [8] it was 2.61 µM (active); in test [9], 6570 nM (active); in test [13], 1170 nM (active); in test [10], 1170 nM (active). Also, the Potency in test [14] was 8270 nM (active). Also, the Potency result in test [11] is “inactive”.
For the molecule `O=C(CCc1ccc(O)cc1)c1c(O)cc(O)cc1O`, the Potency entry in test [12], in test [1], in test [3], in test [5], in test [6] and in test [7] was “inactive” throughout. Also, the Potency entry in [8], in [9], in [13], in [10], in test [14] and in test [15] was “inactive” throughout.
For the molecule `CCCOc1ccc2nc(NC(=O)OC)[nH]c2c1`, the Potency in test [12] was 4.14 µM (active); in test [2], 0.928 µM (active); in [4], 1470 nM (active); in test [5], 1.17 µM (active); in test [7] it was 2.08 µM (active); in test [10], 827 nM (active). The Potency entry in test [6] and in [9] was “inactive” in each case.
Consider `CC(C)C[C@H](NC(=O)[C@H](Cc1ccccc1)NC(=O)c1cnccn1)B(O)O`, for which the Potency in [12] was 0.0465 µM (active); in test [1], 0.0329 µM (active); in test [2], 0.0131 µM (active); in [3] it was 0.0465 µM (active); in test [4], 32.9 nM (active); in test [5], 0.0208 µM (active). The Potency was 827 nM (active) in test [6]; 0.0585 µM (active) in test [7]; 0.0165 µM (active) in test [8]; 46.5 nM (active) in test [9]; 233 nM (active) in test [13]; 208 nM (active) in [10]. In test [14], the Potency is 73.7 nM (active). The Potency result (with Furin (Homo sapiens); in [15]; in test [11]) was “inactive” in each case.
In the case of `Cc1nc(Nc2ncc(C(=O)Nc3c(C)cccc3Cl)s2)cc(N2CCN(CCO)CC2)n1`, the Potency is 6.57 µM (active) in [12]; 16.5 µM (active) in test [2]; 3.29 µM (active) in test [7]; 2.61 µM (active) in test [8]; 208 nM (active) in [9]; 414 nM (active) in test [13]. For the same molecule, the values for the Potency (in the test with Furin (Homo sapiens); in test [15]) were 50100 nM (active) and 398000 nM (active), respectively. Besides, the Potency result in test [3], in test [4], in [6], in test [10], in test [14] and in test [11] was “inactive” throughout.
In the case of `C[C@]12CCC(=O)C=C1CC[C@@H]1[C@H]2[C@@H](O)C[C@@]2(C)[C@H]1CC[C@]2(O)C(=O)CO`, the Potency result in test [12], in test [1], in test [2], in test [3], in test [4] and in test [5] was “inactive” in each case. Besides, the Potency entry in test [6], in test [7], in test [8], in test [9], in [10] and in test [14] was “inactive” throughout.
Regarding `Nc1nc(Cl)nc2c1ncn2[C@H]1C[C@H](O)[C@@H](CO)O1`, the Potency result in test [12], in [2], in [6], in [7], in [8] and in test [9] was “inactive” each time. In addition, the Potency entry in test [13], in test [10] and in [11] was “inactive” each time. Moreover, in test [5], the Potency is 16.5 µM (active).
On to `Oc1ccc(-c2nc(-c3ccc(F)cc3)c(-c3ccncc3)[nH]2)cc1`, for which the Potency in test [12] was 11.7 µM (active); in test [1] it was 1.04 µM (active); in [3], 5.22 µM (active); in test [4], 2330 nM (active); in [5] it was 14.7 µM (active); in [8], 1.47 µM (active). Besides, the Potency was 23300 nM (active) in test [9], 14700 nM (active) in [13], 3690 nM (active) in test [14] and 79400 nM (active) in test [16]. For the same molecule, the Potency result in test [2], in [6], in test [7], in test [17], in test [18] and in [11] was “inactive” each time.
For the molecule `CC[C@]1(O)C[C@H]2CN(CCc3c([nH]c4ccccc34)[C@@](C(=O)OC)(c3cc4c(cc3OC)N(C=O)[C@H]3[C@@](O)(C(=O)OC)[C@H](OC(C)=O)[C@]5(CC)C=CCN6CC[C@]43[C@@H]65)C2)C1`, the Potency was 36.9 nM (active) and 208 nM (active) in test [12]; 58.5 nM (active) and 827 nM (active) in test [1]; 82.7 nM (active) and 92.8 nM (active) in test [2]; 827 nM (active) and 4.14 µM (active) in test [3]; 185 nM (active) in test [4]; 46.5 nM (active) and 329 nM (active) in [5]. For the same molecule, the Potency in test [7] is 414 nM (active) and 585 nM (active); in test [8] it was 23.3 nM (active) and 18.5 nM (active); in [10] it was 8.3 nM (active) and 165 nM (active). For the same molecule, the Potency result in test [6] and in test [9] was “inactive” throughout.
With `CN(C)c1ccc(O)c2c1C[C@H]1C[C@H]3[C@H](N(C)C)C(=O)C(C(N)=O)=C(O)[C@@]3(O)C(=O)C1=C2O`, the Potency result in test [12], in test [1], in test [3], in test [4], in [6] and in [7] was “inactive” throughout. Further, the Potency entry (in [8]; in test [9]; in [10]; in test [14]; with Furin (Homo sapiens); in test [17]) was “inactive” throughout. For the same molecule, in [18], the Potency entry is “inactive”.
